About 79,000 compounds went through this panel and 15% of them were active in at least one assay; those are over-represented in the sample as a whole. Values without a mark were called inactive. Calls of active or inactive are those of the source. No stated cut-off is given here; in the data, active means growth inhibition above about 70%; inactive means the rest.
Assay: NCI Yeast Anticancer Drug Screen. Data for the rad52 strain (AID 147);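 further: 0% = growth of vehicle-treated control cultures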
Conditions: S. cerevisiae rad52 mutant growth inhibition; at 1.2 µM; active compounds read high
Outline: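 Growth of repair-deficient yeast cells was compared between compound-treated and vehicle-treated cultures to give percent inhibition.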

| SMILES | growth inhibition |
| --- | --- |
| Cc1cccc2c(C(O)CBr)cc(-c3ccc(Cl)cc3)nc12 (stereo not given) | 0% |
| CN(C)C[C@H]1CC[C@@H](CN(C)C)C1=O | 17% |
| CC1=C(SCCO)C(=O)c2ccccc2C1=O | -4% |
| COC(=O)CCNc1c2ccccc2nc2cccc([N+](=O)[O-])c12 | 97% (active) |
| CC(/C=C/c1ccc2c(c1)OCO2)[N+](=O)[O-] (stereo not given) | 40% |
| COC(=O)C1=C(C)NC(C)=C(C(=O)OCCCN2CCC(c3ccccc3)(c3ccccc3)CC2)C1c1cccc([N+](=O)[O-])c1 (stereo not given) | -8% |
| CCOC(=O)c1cnc2c(C(F)(F)F)cccc2c1N=[N+]=[N-] | 3% |
| O=[N+]([O-])c1cc2no[n+]([O-])c2cc1N1CCCCC1 | 31% |
| COC(=O)c1ccc(NCC2=CC(=O)C=CC2=O)cc1O | 13% |
| CCCCCCCCNC(=O)C1=C(C)NC(C)=C(C(=O)NCCCCCCCC)C1 | 0% |
| S=C(Nc1ccc(Cl)c(Cl)c1)SCc1ccc2c(c1)OCO2 | 6% |
| O=S(=O)(CCCl)c1ccccc1Cl | -5% |
| Nc1ccccc1CC(O)C(=O)O (stereo not given) | 0% |
| CN(C)c1ccc(Sc2ccc3nc(N)nc(N)c3c2)cc1 | 9% |
| CC(C)C1=CCC2C(=C1)CCC1C(C)(C(=O)O)CCCC21C (stereo not given) (tested in a mixture with another compound) | 0% |
| Cc1ccc(S(=O)(=O)Oc2cc(Cl)c(Cl)cc2Cl)cc1 | -1% |
| CSC(=S)Nc1cc(C)ccn1 | -5% |
| CC(C)c1cc(C(C)C)c(O)c(C([O-])[O-])c1.CC(C)c1cc(C(C)C)c(O)c(C([O-])[O-])c1.CC(C)c1cc(C(C)C)c(O)c(C([OH2+])[OH2+])c1.CC(C)c1cc(C(C)C)c(O)c(C([OH2+])[OH2+])c1.[Cu+2].[Cu+2].[OH3+].[OH3+] | 5% |
| Cc1cc(I)ccc1N | 24% |
| CC(Br)C(=O)c1ccc2cc(Br)c3ccccc3c2c1 (stereo not given) | -2% |

| SMILES | growth inhibition |
| --- | --- |
| O=C(Nc1ccccc1)OCCc1ccc(Cl)c(Cl)c1 | 0% |
| O=Cc1cccc2ccc3ccccc3c12 | -6% |
| O=[N+]([O-])CC(SCc1ccccc1)c1ccc2c(c1)OCO2 (stereo not given) | 39% |
| CC1(Cl)CC(O)C2(CC1Br)C1(C)OC1C1OC1(Br)C2(C)C (stereo not given) | 14% |
| Cc1cc(O)cc(O)c1N=Nc1ccc([N+](=O)[O-])cc1 | 5% |
| CCCCCCCCCCCCCC[N+](C)(CC(=O)[O-])Cc1ccccc1 (stereo not given) | 2% |
| CC1=NN(c2cccc(Cl)c2)C(=O)C1 | -33% |
| CC(=O)OCc1ccc(O)c(C=O)c1 | 1% |
| Cc1ccc2ccc3cccc4ccc1c2c34 | -1% |
| Cc1nc(-[n+]2nc(-c3ccncc3)nn2-c2ccccc2)sc1C | -2% |
| C(CCSC1=NCCN1)CSC1=NCCN1 (tested in a mixture with another compound) | 20% |
| CCCCCCCCCCC(=O)Cl | 13% |
| COC1C=COC2(C)Oc3c(C)c(O)c4c(c3C2=O)/C(=N/C2CCC(O)OC2C)C=C(NC(=O)/C(C)=C\C(=O)C2CC2C(O)C(C)C(O)C(C)C(OC(C)=O)C1C)C4=O (stereo not given) | 0% |
| S=c1[nH]nc(Nc2ccc(Cl)cc2)s1 | -6% |
| O=C1CSC(/C=C/c2ccccc2)N1c1ccc(-c2ccc(-n3c(-c4ccccc4)nc4ccccc4c3=O)cc2)cc1 (stereo not given) | -2% |
| O=C1C=CC(=O)N1c1ccc2c(c1)Cc1cc(NC(=O)C(F)(F)F)ccc1-2 | 12% |
| Brc1ccc(-c2cc3c(cc2C2SCCS2)OCO3)cc1 | -21% |
| Oc1ccc2ccccc2c1C(c1ccc(Cl)cc1)c1c(O)ccc2ccccc12 | -39% |
| C[CH2][Sn]([CH2]C)([O]C(=O)C(OC(C)=O)c1ccccc1)[O]C(=O)C(OC(C)=O)c1ccccc1 (stereo not given) | 3% |
| Cc1ccc2ccc(O)cc2c1 | -31% |
